About 83,000 compounds went through this panel and 20% of them were active in at least one assay; those are over-represented in the sample as a whole.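 Growth was measured after 48 h exposure to one concentration of compound in 96-well plates. Values under 10 count as active.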 A number with no mark means an inactive call. Activity calls are given as the source filed them.
What follows are compounds tested on HL-60(TB) leukemia (assay: NCI-60 one-dose screen, 48 h (100 = growth as untreated, 0 = no growth, -100 = all killed)). Conditions: 10 µM unless noted.

Row | SMILES | growth
1 | O=c1c2ccccc2nc(COc2ccccc2)n1NS(=O)(=O)c1ccc(Cl)cc1 | 75.7%
2 | O=C(/C=C/c1cccc(F)c1)c1cccc(OCCCCOc2cccc(C(=O)/C=C/c3cccc(F)c3)c2)c1 | 101%
3 | COc1ccc(C2CC(c3cccc(OCCCCOc4cccc(C5=NOC(c6ccc(OC)cc6)C5)c4)c3)=NO2)cc1 (stereo not given) | 89.6%
4 | N#Cc1c(NC(=O)c2ccccc2C(F)(F)F)sc2c1CCC(=O)C2 | 3.87% (active)
5 | CCNC(=O)N1CCc2cc(OC)c(OCCc3ccc(OC)nc3)cc2C1c1ccc(OC)cc1C (stereo not given) | 11.5%
6 | O=C(/C=C/c1cccc(Br)c1)c1cccc(OCCCCOc2cccc(C(=O)/C=C/c3cccc(Br)c3)c2)c1 | 95.3%
7 | Cc1cccc(N2CCN(C3=C(Cl)C(=O)c4ncccc4C3=O)CC2)c1 | 7.3% (active)
8 | CCOC(=O)c1ccc(NC2=C(Cl)C(=O)c3nc(C)ccc3C2=O)cc1 | 47.5%
9 | O=C(CCCCCCN1CC(=O)N2[C@@H](c3cccs3)c3[nH]c4ccccc4c3C[C@H]2C1=O)NO | 100%
10 | CNC(=O)c1cc(Oc2ccc3nc(NC(=O)c4ccc(N5CCOCC5)c(C(F)(F)F)c4)sc3c2)ccn1 | 94.2%
11 | COc1ccc(C(C)=C(c2ccc(OCCN(C)C)cc2)c2ccc(OCCN(C)C)cc2)cc1 | -63.3% (active)
12 | CCCn1cnc2c(c1=N)C(c1ccc(OC)cc1)c1sc3c(C)cccc3c1O2 (stereo not given) | 0.388% (active)
13 | C#C[C@]1(O)CC[C@H]2[C@@H]3CC=C4c5sc(Nc6cc(Cl)ccn6)nc5CC[C@]4(C)[C@H]3CC[C@@]21C | 2.68% (active)
14 | O=C(NCCNc1cc(-c2cn(-c3ccccc3)nc2-c2cccc(O)c2)ccn1)Nc1cc(C(F)(F)F)cc(C(F)(F)F)c1 | 97%
15 | NS(=O)(=O)c1ccc(CCn2c(-c3ccc(C(=O)O)cc3)nc(-c3ccccc3)c2-c2ccccc2)cc1 | 101%
16 | O=C(CSc1nc2ccccc2c(=O)n1-c1ccc(S(=O)(=O)Nc2ccc(Cl)nn2)cc1)Nc1ccc(S(=O)(=O)Nc2ccc(Cl)nn2)cc1 | 96.4%
17 | COc1cc2oc(-c3cccc(NC(=O)[C@@H](N)C(C)C)c3)cc(=O)c2c(OC)c1OC | 105%
18 | Cc1ccc(S(=O)(=O)NCCNc2nc(Nc3ccc(N4CCN(C)CC4)cc3)nc3ccsc23)cc1 | 86.4%
19 | c1ccc(C(c2nc3ncncc3[nH]2)N2CSc3nc4ccccc4n3C2)cc1 (stereo not given) | 108%
20 | CN(C)CCNC(=O)c1ccc(-c2nc3ccc4[nH]ncc4c3c3c2COCC3)cc1 | -32.6% (active)

Row | SMILES | growth
21 | O=C(NNc1nc2cc(F)ccc2n2c(CN3CCCC3)ccc12)c1cnccn1 | -30.9% (active)
22 | CNC(=O)c1cc(N2CCc3cc(NC(=O)Nc4ccc(Cl)c(C(F)(F)F)c4)ccc32)ccn1 | 50.3%
23 | Cc1ccccc1N1CCN(C2=C(Cl)C(=O)c3ncccc3C2=O)CC1 | 4.21% (active)
24 | C[C@]12CC[C@H]3[C@@H](CC=C4C[C@@H](O)CC[C@@]43C)[C@@H]1CC[C@@H]2[C@](C)(O)CCc1cccnc1 | 47.6%
25 | COc1ccc(C(=O)c2c(N)c(C#N)cn2-c2cccc(OC)c2)cc1 | 3.83% (active)
26 | O=C(/C=C/c1cccc(F)c1)c1cccc(OCCCOc2cccc(C(=O)/C=C/c3cccc(F)c3)c2)c1 | 68.3%
27 | CCOC(=O)c1c(NC(=O)c2cccc(C(F)(F)F)c2)sc2c(CN3CCN(C)CC3)c(O)ccc12 | -31% (active)
28 | N#Cc1cnc2ccc(-c3cnc4[nH]ncc4c3)cc2c1N1CCc2cc(F)c(Cl)cc21 | 1.45% (active)
29 | COc1ccc(-c2nc3ccc(-c4nnc(SCC(=O)Nc5ccc(C(C)=O)cc5)o4)cc3[nH]2)cc1 | 83.4%
30 | Cc1ccc(/C=N/Nc2nc(Nc3ccccc3)nc(Nc3ccc(S(N)(=O)=O)cc3)n2)cc1 | 75.2%
31 | COc1ccc(Oc2ccc(C3CC(c4cc(OC)c(OC)c(OC)c4)=NN3C(C)=O)cc2)cc1 (stereo not given) | -14.9% (active)
32 | COc1cc(/C=C/C(=O)c2ccc(F)cc2)ccc1Oc1nc(NCCO)nc(N2CCOCC2)n1 | 39.8%
33 | COc1ccc(-c2nc3cccc(O)c3c(=O)n2Cc2ccccc2)cc1COc1ccc(NC(C)=O)cc1 | 45.4% [3 µM]
34 | N#C/C(=C\c1cccc2c1OCO2)C(=O)Nc1sc2c(c1C#N)CCCC2 | 105%
35 | COc1cc(-c2noc(C[C@@H](NC(=O)OCc3ccccc3)C(C)C)n2)cc(OC)c1OC | 100%
36 | CCOC(=O)c1nn(-c2ccc(C)cc2)c(=O)c2c(N)c(C#N)c(-c3ccc(OC)cc3)cc12 | 125%
37 | O=C(Nc1ccc(Cl)c(C(F)(F)F)c1)Nc1ccc2oc(=O)ccc2c1 | 26%
38 | CNC(=O)c1cc(-c2ccc(NS(=O)(=O)c3ccc(C)cc3)cc2)nc2cccnc12 | 113%
39 | CC(=O)OCCCCN1C=C/C(=C\C(=O)n2ccc3ccccc32)c2ccccc21 | 98.6%
40 | CCOC(=O)c1c(NC(=O)c2ccc(C(F)(F)F)cc2)sc2c3c(ccc12)OCN(C)C3 | -27.6% (active)

Reference: PubChem BioAssay (NCI)
